The record followed here is ChEMBL document CHEMBL3988442, “University of Dundee, Small-Polar-MMV Screening Library” (2021).

In all, about 48,000 compounds went through this assay and about 13,000 (27%) showed an effect of 50% or more. The list shows a part of the results.

The test concerns Wolbachia pipientis. Briefly: Anti-Wolbachia Cell-Based Screen. Format: functional. Also noted: scale not given: in the data most compounds retested in dose-response had high values. The note with it: 5 µM.
`Cc1cc(CN2CCCC(C)(CO)C2)ccc1F` (centres undefined): the “Percent Effect” value came to -2.653%.

With `Cc1nc(NC2CCCCC2)cc(C2CCCNC2)n1.Cl` (centres undefined), the “Percent Effect” value worked out at 84.03%.

Regarding `O=C(CCn1nc(C(=O)Nc2ccccc2)ccc1=O)Nc1nccs1`, the “Percent Effect” value came to 112.6%.

As for `CC(c1nc(C2CC2)no1)N1CCN(CCc2ccncc2)CC1` (centres undefined), the “Percent Effect” value is reported as -3.98%. To `FC(F)(F)Cn1ccnc1CN1CCCC1c1noc(C2CC2)n1` (centres undefined) belongs 2.411%; to `O=C(O)c1ccc(C2CCCN(Cc3ccc(-c4cc[nH]n4)o3)C2)cc1` (centres undefined), 112.5%. The figure for `CC(C)[C@H](C)NC1CCN(c2ccc(-c3cscn3)cc2)CC1` is -7.145%. To `O=C(NC1CCCNC1=O)c1ccc2nc(-c3ccc(F)cc3)cn2c1` (centres undefined) belongs -16.52%; to `COCCN1CCO[C@@H]2CN(C(=O)COc3ccc(C)cc3)C[C@@H]2C1.O=C(O)C(F)(F)F`, -10.88%.

Take `Cc1cccc(COc2ccc(C(C)N)cc2)c1.Cl` (centres undefined): the “Percent Effect” value came to 108.7%. To `CC(NC(=O)NCCCn1ccnc1)c1ccc2c(c1)OCCCO2` (centres undefined) belongs -3.282%. The figure for `CN1CCN(c2cnn(CCn3cccn3)c(=O)c2)CC1` is 1.729%; for `Cc1cnn(CC2CCCN2C(=O)c2ccc(C(N)=O)cn2)c1` (centres undefined) it is -6.228%.

In the case of `Cc1cccc(C2(O)CCN(C(=O)c3ccccn3)CC2)c1C`, the “Percent Effect” value worked out at 8.443%.

Regarding `Cc1nc(CN2CCC3(CCN(c4ncc(F)cn4)C3)C2=O)cs1.O=C(O)C(F)(F)F` (centres undefined), the “Percent Effect” value turned out to be -4.043%. For the compound `O=C1CCC2(CCN(c3cccc(C(F)(F)F)n3)CC2)CN1CCO`, the “Percent Effect” value is reported as 4.395%.

In the case of `O[C@@H]1C[C@@H](c2nc(-c3ccccc3)no2)N(Cc2cccnc2)C1`, the “Percent Effect” value is listed as 4.417%. With `COc1ccc(C2CCCN2c2ccc(C#N)cn2)c(OC)c1` (centres undefined), the “Percent Effect” value was 3.649%. To `Cc1noc(CN(Cc2ccco2)Cc2cccc3c2OCO3)n1` belongs -16.92%; to `Cn1cnc2c1CCN(CCOc1ccc3c(c1)CCC(=O)N3)C2`, -6.768%. With `CC(C)c1nnc2n1CCN(C(=O)c1ccc3c(c1)COC3)C2`, the “Percent Effect” value amounted to 4.471%. To `c1cnc(N2CCC(OCCN3CCCCC3)C2)nc1` (centres undefined) belongs 7.193%; to `COCCN1CC(C(=O)NCc2ccnc(-n3cccn3)c2)CC1=O` (centres undefined), -1.182%; to `COc1ccc(-c2c[nH]c([C@@H]3COCCN3)n2)cc1`, -8.862%. In the case of `CN1CC(c2n[nH]c(=O)n2-c2cccc(Cl)c2)CC1=O` (centres undefined), the “Percent Effect” value is given as -17.26%. On to `COCC(C)NC(=O)c1cncc(Br)c1` (centres undefined), for which the “Percent Effect” value is given as 15.5%. To `CNc1snc(C)c1C(=O)NC(C)CC(=O)c1cccs1` (centres undefined) belongs 87.28%. To `O=C(Cn1ccc2c(Cl)cccc21)N[C@@H](C(=O)O)c1ccccc1` belongs 2.253%; to `COc1ncccc1CNC(=O)C1=NN(c2ccccc2)C(=O)CN1`, 17.13%; to `Cc1nn(C)c(C)c1C1CCCN1Cc1cccc(C(=O)N(C)C)c1` (centres undefined), -5.304%. To `O=C1CCCN1CC1CN(C(=O)CC2CCCC2)Cc2nccn2C1` (centres undefined) belongs -15.1%.

Regarding `COCCN(C)CCN1CC2(CCN(C3CCCOC3)CC2)OC1=O` (centres undefined), the “Percent Effect” value came out at -0.4921%. The figure for `Brc1cc2c(cc1CN1CCC(N3CCCCC3)CC1)OCCO2` is -3.138%; for `Cc1nc(CN2CCCC(NCc3csc(C(C)(C)C)n3)C2)no1` (centres undefined) it is 82.03%.

As for `CC(C)N1CCC(NCc2cccnc2N(C)Cc2ccccc2)CC1`, the “Percent Effect” value is -0.8543%. Regarding `Cc1cc(C)n(C2CCCN(C(=O)Cn3ccc(=O)n(C)c3=O)C2)n1` (centres undefined), the “Percent Effect” value is given as 5.694%. For the compound `O=C(O)C(F)(F)F.O=C1C[C@H]2[C@@H](CCN2C(=O)c2ccccc2)N1CCN1CCOCC1`, the “Percent Effect” value was -5.805%. Take `CCCn1cc(CN2CCC(c3[nH]ncc3S(C)(=O)=O)C2)cn1` (centres undefined): the “Percent Effect” value was determined as 113%. To `CNC(=O)CCC(=O)N1CCOC(c2ccc3cc(OC)ccc3c2)C1` (centres undefined) belongs 9.004%; to `COc1cncc(N2CCN(Cc3ccncc3Cl)CC2)n1`, -15.95%; to `CC(NCc1ccccn1)c1cc2c(cc1Br)OCCO2` (centres undefined), 9.612%. For `CCCOCCN1CCc2[nH]c(-c3ccccc3)nc2C1`, the “Percent Effect” value came to -7.69%. Take `O=C(NCc1ccccc1)[C@H]1C[C@@H]2CN(S(=O)(=O)C3CC3)C[C@H]1O2`: the “Percent Effect” value is listed as 0.5177%. On to `COc1ccnc(N2CCN(C(=O)Cc3ccn(C(C)C)n3)CC2)n1`, for which the “Percent Effect” value was found to be 115.4%.

Regarding `Cc1nccn1-c1ccc(N2CCC(NC(C)CC(C)C)CC2)cc1` (centres undefined), the “Percent Effect” value is recorded as 16.66%. The figure for `c1ccc(OCc2noc(CN3CCC(N4CCSCC4)CC3)n2)cc1` is -5.795%; for `CCOCC(=O)N1C[C@@H]2CCN(c3cnccn3)C[C@@H]2C1.O=C(O)C(F)(F)F` it is 110.3%. To `Cc1nccc([C@@H]2C[C@H]3CN(S(=O)(=O)c4ccccc4)C[C@H]3O2)n1` belongs 93.7%. `CCCOc1ccc(Cl)cc1CNc1ncnc2oc(C)nc12`: the “Percent Effect” value is reported as -1.031%. For the compound `Fc1cc(CNCc2ccc3c(c2)CCO3)ccc1N1CCOCC1`, the “Percent Effect” value is recorded as 14.1%.

With `CCSc1cc(C(=O)N(Cc2cnn(C)c2)C(C)C)ccn1`, the “Percent Effect” value was -10.41%. For `CC(C)CN1CC[C@@H]2[C@@H]1CCN2S(=O)(=O)c1cn(C)cn1.O=C(O)C(F)(F)F`, the “Percent Effect” value was 9.969%. Turning to `COc1ccc(NC(=O)c2nc3ccccc3n(C)c2=O)c(OC)c1`, the “Percent Effect” value is given as 115.5%. To `Cc1ccc(CN(C(=O)NCc2nnc3n2CCCCC3)C2CC2)o1` belongs 2.122%. `O=C(Cc1csc(-c2ccccc2Cl)n1)NCc1cccc(C(=O)O)c1`: the “Percent Effect” value was found to be 96.86%. With `O=C(c1ncn2c1CNS(=O)(=O)c1ccccc1-2)N1CCCCCC1`, the “Percent Effect” value was -12.52%. Regarding `Cc1ccc(C(=O)N2CCc3c(CNS(C)(=O)=O)cncc3C2)o1.Cl`, the “Percent Effect” value was -12.96%.

On to `CCc1ccc(CN2CCN(c3ccc(Cl)nn3)CC2)nc1`, for which the “Percent Effect” value is on record as -1.382%. The figure for `O=C(c1cccnc1)N1CCCC(c2cc(C(F)F)n3ncnc3n2)C1` (centres undefined) is 1.815%; for `CCS(=O)(=O)N1CCCC(Cc2cnccn2)C1` (centres undefined) it is 118.2%; for `Cc1sc2c(C3CCNCC3)nc(Nc3cccc(F)c3)n2c1C.Cl` it is 83.53%.

For the compound `O=C(c1[nH]nc(C2CC2)c1Cl)N1CCN(S(=O)(=O)c2ccccc2)CC1`, the “Percent Effect” value is recorded as -6.506%. With `COc1cc(-c2cc(N)ncn2)cc(OC)c1OC`, the “Percent Effect” value came out at 113.5%. Regarding `CC1CCN(C(=O)[C@@H]2C[C@H]3OCC[C@H]3N(Cc3ccoc3)C2)CC1.O=C(O)C(F)(F)F`, the “Percent Effect” value was determined as -6.203%.

`CC(C)OCCn1nnnc1Cc1ccc(Br)cc1`: the “Percent Effect” value is recorded as -13.25%. The figure for `Cc1ccc(CSc2nc(N)cc(NCCC(=O)N3CCCC3)n2)cc1` is 92.81%. Regarding `COc1ccc(CCNC(=O)N2CCCC(c3nncn3C)C2)cc1` (centres undefined), the “Percent Effect” value was found to be 95.68%. As for `Cc1ccsc1CNC1CCCc2c1cnn2C.Cl` (centres undefined), the “Percent Effect” value is given as -3.429%. To `COCC(=O)N1CCC2(CC1)NC(=O)[C@H]1CN(C(=O)N(C)C)C[C@H]12` belongs -27.95%; to `O=C(O)C(F)(F)F.O=C([C@@H]1COC[C@H]2CN(C3CCOCC3)C[C@H]21)N1CCCCO1`, -37.74%. For `CC1(C)OCC2(CO1)CN(C(=O)c1cccc3ccccc13)C2`, the “Percent Effect” value is reported as -8.289%.

In the case of `COCc1cc(N(Cc2ccsc2)C2CC2)n2ncnc2n1`, the “Percent Effect” value is -20.66%. The figure for `O=C(CN1CCN(c2ncnc3cccc(F)c23)CC1)N1CCCC1` is 6.401%.

For the compound `Cc1ccc2c(ccn2CCC(=O)NC[C@@H]2CCCN3CCCC[C@H]23)c1`, the “Percent Effect” value is listed as -8.382%. The figure for `Cc1nc(C2CCN(CC(=O)NC3CC3)CC2)cc(N2CCOCC2)n1` is -4.261%.

As for `CCC(O)CN(Cc1ccccc1)S(=O)(=O)c1cnc(C)s1` (centres undefined), the “Percent Effect” value is recorded as -9.422%. The figure for `Cc1nn(C)c(C)c1CN(CCO)C(=O)C1COc2ccccc2C1` (centres undefined) is -4.476%; for `O=C(Nc1ccccc1)[C@H]1O[C@H](CCN2CCCCC2)CC[C@@H]1O` it is -9.518%; for `Cc1cccn2c(NC(C)(C)C)c(C3CCN(C(=O)C4CC4)CC3)nc12` it is 138%. As for `COC(=O)c1cccn1C1CCN(C(=O)c2cn[nH]c2C)CC1`, the “Percent Effect” value is on record as 1.064%. The figure for `COCCN1C(=O)[C@H]2CC[C@@H]1CN(Cc1nnc(-c3ccccc3)o1)C2` is 112.1%; for `Cc1ncc(CN2CCN(C(=O)C3CCC3)[C@@H]3CS(=O)(=O)C[C@@H]32)cn1` it is 112.3%; for `COCCC(=O)NCC1Cn2nnc(-c3cccc(F)c3)c2CO1` (centres undefined) it is -4.513%. To `CCOCC(=O)N1C[C@@H]2CC[C@H](C1)N(Cc1ccccn1)C2=O` belongs 2.863%; to `CSCCC(C)NC(=O)CCN1C(=O)CCc2cc(F)ccc21` (centres undefined), 2.729%; to `Cc1ccc(OCC(=O)N(C)Cc2cccc(F)c2)cn1`, 7.779%.

As to `CCn1nnc2c1C(COC)CN(Cc1ccsc1)C2.O=C(O)C(F)(F)F` (centres undefined), the “Percent Effect” value came out at -6.299%. For the compound `CCc1noc(C(C)N(C)CC(=O)Nc2c(C)cccc2C)n1` (centres undefined), the “Percent Effect” value was found to be -11.68%. `Cc1cc(C(=O)N2CCCC3(CCCN3Cc3cccnc3)C2)[nH]n1` (centres undefined): the “Percent Effect” value came out at 0.008691%. The figure for `CC(=O)N1CCC(c2cccc(Oc3ccccc3)n2)CC1` is 144.2%. Regarding `Cc1cccc(CN2CCCC(O)(CNCc3cccc(F)c3)C2=O)c1` (centres undefined), the “Percent Effect” value is reported as -1.044%. On to `CC(=O)N(Cc1ncc(C)o1)C1CCN(Cc2ccon2)C1` (centres undefined), for which the “Percent Effect” value amounted to 139.3%.

As to `NS(=O)(=O)c1cc(C(=O)N2CCCCC2)cs1`, the “Percent Effect” value is 6.219%. For `c1cnc(Nc2cc(CCC3CCNCC3)ccn2)cn1`, the “Percent Effect” value is 61.48%.
